# Source: PubChem BioAssay (National Center for Advancing Translational Sciences (NCATS))
# HT1080 IDH1KD tx: qHTS for induction of synthetic lethality in tumor cells producing 2HG: qHTS for the HT-1080-IDH1KD cell line. 360,000 tested, 2% active. HT-1080 IDH1 knockdown viability, ATP luminescence, 48 h. Potency, µM (titrated, usually from 46.1 µM), inactives show at the highest dose activity, negative = toxicity, hits mostly cytotoxic;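 note: 0% = DMSO wells and -100% = cell-free medium wells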
#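 Knockdown cells (IDH1KD HT-1080) received compounds 2 h after plating at 750 cells/well and were kept 48 h at 37 °C in 5% FBS RPMI. A CellTiter-Glo luminescence read gave % activity for curve fitting.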
# HT1080-NT tox: qHTS for induction of synthetic lethality in tumor cells producing 2HG: qHTS for the HT-1080-NT fibrosarcoma cell line; HT-1080-NT fibrosarcoma viability, CellTiter-Glo ATP luminescence, 48 h; Potency, µM (series often up to 46.1 µM), inactives show at the top dose activity, negative = less viability, actives largely listed as cytotoxic; 360,000 tested, 1.6% active; AID 686970, 2013;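 note: NT is the 2HG producing partner of a matched IDH1 knockdown line; 0% = DMSO-treated cells and -100% = media-only wells without cells; nearly all actives have a fitted effect of over 55% in size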
#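 Viability of the 2HG-overproducing fibrosarcoma line after 48 hours of compound exposure at 37 degrees C was determined by luminescence with CellTiter-Glo, and concentration-effect curves were then fitted and categorized.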
# TDP1 cell noCPT: qHTS for Inhibitors of human tyrosyl-DNA phosphodiesterase 1 (TDP1): qHTS in cells in absence of CPT; DT40 Tdp1-/- hTDP1 cells, no CPT, ATP luminescence, 48 h; Potency, µM (titrated, usually from 46.2 µM), inactives show at the highest dose activity change, negative = growth inhibition, hits mostly inhibitors; 420,000 tested, 15% active; note: % is set by controls: 0 for no effect and ±100 for the full control effect; nearly all actives have a fitted effect of over 55% in size
#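 Chicken DT40 Tdp1-/- cells complemented with human TDP1, screened without camptothecin (DMSO vehicle only), 400 cells/well. Compounds pin-transferred, cells incubated at 37 °C for at least 48 hr. Growth read as ATP-dependent luminescence (CellTiter-Glo, 30 min at RT).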
# TGFb inhibitor: qHTS for Inhibitors of TGF-b; Potency, µM (top dose mostly 46.1 µM), inactives show top-dose activity, negative = inhibition, hits mostly inhibitors; HepG2 CAGA-GFP TGF-b/SMAD3 reporter, GFP fluorescence, 18 h; TGF-beta stimulated, 500 pg/mL final; 410,000 tested, 1.2% active; note: % is set by controls: 0 for no effect and ±100 for the full control effect; nearly all actives have a fitted effect of over 65% in size
#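 Inhibition was scored as loss of TGF-beta-induced (500 pg/mL final, 18 hours, 37 degrees C) GFP in HEPG2 cells carrying a CAGA-GFP reporter, in DMEM with 1% FBS. Well GFP was summed per cell; Activity was normalised to unstimulated and stimulated DMSO wells, then concentration-response fitting.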
# TDP1 cell CPT: qHTS for Inhibitors of human tyrosyl-DNA phosphodiesterase 1 (TDP1): qHTS in cells in presence of CPT; chicken DT40 Tdp1-/-;hTDP1 cells + 20 nM CPT, ATP luminescence, 48 h; Potency, µM (highest dose often 46.2 µM), for inactives: top-dose activity change, negative = growth inhibition, most hits filed as inhibitors; 420,000 tested, 12% active; AID 686979, 2013; note: % is set by controls: 0 for no effect and ±100 for the full control effect; nearly all actives have a fitted effect of over 55% in size
#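 Chicken DT40 Tdp1-/- cells complemented with human TDP1, 400 cells/well, exposed to compounds plus 20 nM camptothecin for at least 48 h at 37 C; viability read as ATP content by CellTiter-Glo luminescence.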
# HepG2 viability: qHTS for Inhibitors of TGF-b: Cytotox Counterscreen; AID 588856, 2011; 410,000 tested, 0.76% active; Potency, µM (titrated, usually from 46.1 µM), without a hit: at the top dose activity change, negative = cytotoxicity, usual class: cytotoxic; HepG2 CAGA-GFP viability, ATP luminescence, 18 h
#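 HepG2 CAGA-GFP cells (1000/well, DMEM with 1% FBS) received compound, then TGF-beta at 500 pg/mL final, and were incubated 18 hours at 37 degrees C. Viability was read by CellTiter-Glo luminescence. Media-only wells were set as complete cell-killing and DMSO as no toxicity.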
# The depositor's hits bear a star; u = inconclusive; x = no result given; [ ] = dose if it differs, or a comment. Compounds with a hit are over-represented: about 17% of the library has one in this group of screens. Calls come from the whole dose curve; as a rule, active = well fitted curve in the direction sought with a large enough effect; inconclusive = small, poorly fitted or top-dose-only effect, or another doubt; inactive = no such curve, though single readings can be large; an effect the other way counts as inactive or inconclusive. Potency is the fitted concentration of half-maximal effect.
SMILES,HT1080 IDH1KD tx,HT1080-NT tox,TDP1 cell noCPT,TGFb inhibitor,TDP1 cell CPT,HepG2 viability
CCSc1nc(-c2ccco2)ccc1C#N,5%,-11%,u,-6%,23µM*,-1%
O=C(Nc1cc(F)ccc1F)C1CCN(C(=O)c2cnn(-c3ccccc3)c2-n2cccc2)CC1,x,x,26µM*,u,u,-24%
CCOC(=O)/C(C#N)=N/Nc1ccccc1C#N,-2%,-4%,21µM*,-1%,8.2µM*,-27%
Cc1ccc(NC(=S)NCc2ccc3c(c2)cc(C)n3C)c(C)c1,9%,1%,23µM*,u,23µM*,-73%
O=S(=O)(c1ccc(Br)s1)N1CCN(c2ccnc3cc(Cl)ccc23)CC1,u,-19%,18µM*,-42%,u,9%
Cc1ccc(S(=O)(=O)N(C)c2ccc(C(=O)NCC(c3ccccc3)N3CCCC3)cc2)cc1 (centres undefined),-15%,-1%,21µM*,u,u,-55%
COc1ccc(/C=C/c2c([N+](=O)[O-])c(=O)n(C)c(=O)n2C)cc1O,-11%,-3%,u,0%,-29%,-10%
CC(=O)N1c2ccc(S(=O)(=O)N3CCCC3C(=O)NCc3ccc(Cl)cc3)cc2CC1C (centres undefined),-13%,-8%,u,-14%,21µM*,-16%
O=C(Nc1ccccc1)N1CC2(CCN(C(=O)c3ccncc3)CC2)C1,x,x,7%,x,-5%,x
COc1ccc(N/C=C/C(=O)c2cc(OC)c(OC)c(OC)c2)cc1,1.3µM*,1.2µM*,1µM*,u,1µM*,-6%
COc1ccccc1-n1cc(-c2ccccc2)[nH]c1=S,10%,10%,u,-3%,-26%,-21%
CCc1ccc(-c2cc3c(=O)n(CC(=O)NCCCN4CCC(Cc5ccccc5)CC4)nc(C)n3n2)cc1,-1%,2%,u,11%,u,-14%
COc1ccc(OC)c(NC(=O)c2cc(-c3ccc(C)cc3O)n[nH]2)c1,-12%,-6%,-24%,-5%,-28%,2%
O=C(O)c1cc([N+](=O)[O-])cc([N+](=O)[O-])c1N1CCN(c2cccc(C(F)(F)F)c2)CC1,-1%,-13%,-2%,-19%,9%,-9%
CCOc1ccc(CSC(=N)N)cc1,-1%,-7%,18µM*,-4%,26µM*,-3%
CC1(C)CN(Cc2ccccc2)C(=O)[C@H]1CC(=O)Nc1ccc(Br)cc1,10%,1%,13µM*,-22%,u,-44%
COc1ccc(CNC(=O)CN(C(=O)CCC(=O)Nc2nccs2)c2cccc(C)c2)cc1,u,u,u,-25%,u,-29%
O=C(COc1ccc2ccccc2c1)N1c2ccccc2Sc2ccccc21,u,-15%[9.24 µM],u,-1%,u,-33%
CCCn1c(SCC(=O)c2c(C)[nH]c(C)c2C(=O)OCC)nc2ccccc21,4%,8%,u,8%,16µM*,-2%
Cc1ccc(N(C)S(=O)(=O)c2cccc(C(=O)NCC(c3cccs3)N3CCOCC3)c2)cc1 (centres undefined),-18%,-14%,u,10%,u,-5%
COc1ccc(/C(=N/OC(C)=O)c2nccc3cc(OC)c(OC)cc23)cc1OC,-4%,-2%,-28%,-8%,-6%,-16%
